Consider eight compounds from PubChem BioAssay (NCI).

Some test systems named below: NCI-H23 lung; NCI-H226 lung; HOP-62 NSCLC; NCI-H460 lung; HOP-92 NSCLC; NCI-H522 lung; A549/ATCC NSCLC; 786-0 renal; COLO 205 colon; DU-145 prostate; K-562 leukemia; MDA-MB-231 breast; RXF 393 renal; SF-268 CNS; SF-295 CNS; SF-539 CNS; UACC-257 melanoma; M14 melanoma; MALME-3M melanoma.
Holding throughout (test): NCI-60 one-dose screen, 48 h (100 = growth as untreated, 0 = no growth, -100 = all killed)
Holding throughout (conditions): 10 µM unless noted

Molecules are shown by their SMILES. This is part of a sample that, as a whole, favours compounds with a hit. Of some 83,000 tested, about 20% had one in any assay.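 Interpretation: 100, growth as untreated; towards 0, rising growth inhibition; 0, no net growth; 0 to -100, cell death. Compounds scoring below 10 were considered active.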 Unmarked numbers belong to inactive results. Calls of active or inactive are those of the source.

`Cn1cc(-c2nc(-c3cn(C)c4ncccc34)cs2)c2cc(F)ccc21`: the growth with NCI-H23 lung was 43.3%; in the assay on NCI-H226 lung, 68.8%; with HOP-62 NSCLC it was 53.7%; in the assay on NCI-H460 lung, 15.8%; with HOP-92 NSCLC, 72.4%; with NCI-H522 lung, -0.482% (active). For the same compound, the growth in the assay with A549/ATCC NSCLC was 38.1%; in the assay with 786-0 renal it was 45.9%; in the assay with COLO 205 colon, 31.3%; in the assay with DU-145 prostate, 57.4%; in the assay with K-562 leukemia, 16%; in the assay with MDA-MB-231 breast, 47.1%. Moreover, the growth was 30.8% with RXF 393 renal; 52.2% in the assay on SF-268 CNS; 16.3% in the assay with SF-295 CNS; 26.6% in the assay on SF-539 CNS; 61.7% with UACC-257 melanoma; 17.2% in the assay with M14 melanoma.
Regarding `O=C1CN(c2ccccc2)C(=O)C1C(=O)Nc1ccc(Cl)c(Cl)c1` (centres undefined), the growth in the assay on NCI-H23 lung was 31.2% [100 µM]; in the assay on NCI-H226 lung it was 41.6% [100 µM]; with HOP-62 NSCLC, 9.46% [100 µM] (active); in the assay with NCI-H460 lung, -2.82% [100 µM] (active); in the assay on HOP-92 NSCLC, 10.6% [100 µM]; in the assay on NCI-H522 lung it was 8.5% [100 µM] (active). For the same compound, the growth in the assay on A549/ATCC NSCLC was 16.2% [100 µM]; in the assay on 786-0 renal it was 0.0265% [100 µM] (active); with COLO 205 colon, -23.1% [100 µM] (active); with DU-145 prostate, 38.9% [100 µM]; with K-562 leukemia, 20.1% [100 µM]; in the assay on MALME-3M melanoma, -11.7% [100 µM] (active). For the same compound, the growth was 27.2% [100 µM] in the assay on MDA-MB-231 breast; 34.7% [100 µM] with RXF 393 renal; 31.2% [100 µM] in the assay with SF-268 CNS; 0.977% [100 µM] (active) in the assay on SF-295 CNS; -9.88% [100 µM] (active) in the assay on SF-539 CNS; 16.2% [100 µM] in the assay on UACC-257 melanoma. Further, the growth in the assay with M14 melanoma is 28.8% [100 µM].
`CN(C)CCCCC(C(=O)CBr)(c1ccccc1)c1ccccc1`: the growth is 30.6% with NCI-H23 lung; 86.1% in the assay on NCI-H226 lung; 51.8% in the assay with HOP-62 NSCLC; 49.5% in the assay on NCI-H460 lung; -12.2% (active) in the assay with HOP-92 NSCLC; -90% (active) in the assay with NCI-H522 lung. Moreover, the growth was 49.7% in the assay with A549/ATCC NSCLC; 5.16% (active) in the assay with 786-0 renal; -76% (active) in the assay on COLO 205 colon; 31% with DU-145 prostate; -7.09% (active) in the assay with K-562 leukemia; -55.9% (active) in the assay with MALME-3M melanoma. Besides, the growth was 38.1% with MDA-MB-231 breast; -51.5% (active) with RXF 393 renal; 48.7% in the assay with SF-268 CNS; 43.7% in the assay with SF-295 CNS; 20.2% with SF-539 CNS; 6.07% (active) in the assay with UACC-257 melanoma. Moreover, the growth with M14 melanoma was 18.8%.
On to `Fc1ccc2[nH]cc(-c3nc(-c4c[nH]c5ncccc45)cs3)c2c1`, for which the growth in the assay with NCI-H23 lung is 43.7%; in the assay with NCI-H226 lung, 47.4%; in the assay with HOP-62 NSCLC it was 47.6%; in the assay on NCI-H460 lung, 9.85% (active); in the assay on HOP-92 NSCLC, 24.3%; in the assay with NCI-H522 lung, -7.49% (active). Further, the growth in the assay with A549/ATCC NSCLC was 31.1%; in the assay with 786-0 renal, 41.5%; with COLO 205 colon, 45.1%; in the assay on DU-145 prostate, 30.5%; in the assay with K-562 leukemia it was 16.9%; in the assay with MDA-MB-231 breast, 44.4%. Also, the growth in the assay with RXF 393 renal was 55%; in the assay with SF-268 CNS, 48.9%; in the assay with SF-295 CNS, 17.8%; in the assay with SF-539 CNS, 27.3%; in the assay with UACC-257 melanoma it was 53.8%; in the assay on M14 melanoma, 46.1%.
As to `C=C1CC[C@@H](C(=O)OC)Cc2nc(C)ccc21`, the growth was 97% with NCI-H23 lung; 103% in the assay with NCI-H226 lung; 106% with HOP-62 NSCLC; 106% in the assay with NCI-H460 lung; 106% with HOP-92 NSCLC; 86.4% in the assay with NCI-H522 lung. Further, the growth in the assay with A549/ATCC NSCLC is 98.5%; in the assay on 786-0 renal, 101%; in the assay on COLO 205 colon it was 117%; in the assay on DU-145 prostate it was 119%; with K-562 leukemia it was 101%; with MALME-3M melanoma, 105%. Besides, the growth in the assay on MDA-MB-231 breast was 108%; with RXF 393 renal, 118%; in the assay with SF-268 CNS it was 109%; in the assay on SF-295 CNS, 98.4%; in the assay on SF-539 CNS, 99.3%; in the assay on UACC-257 melanoma it was 94.4%. Also, the growth in the assay with M14 melanoma is 105%.
Regarding `Cn1c(=O)c2c(ncn2CCC(=O)Nc2ccc(F)cc2)n(C)c1=O`, the growth is 100% in the assay with NCI-H23 lung; 109% in the assay with NCI-H226 lung; 92.6% in the assay on HOP-62 NSCLC; 108% with NCI-H460 lung; 95.5% in the assay with HOP-92 NSCLC; 90.3% in the assay on NCI-H522 lung. Further, the growth is 89.5% in the assay with A549/ATCC NSCLC; 95.1% with 786-0 renal; 108% in the assay with COLO 205 colon; 105% with DU-145 prostate; 96% in the assay with K-562 leukemia; 114% with MALME-3M melanoma. The growth in the assay on MDA-MB-231 breast was 102%; in the assay with RXF 393 renal, 115%; with SF-268 CNS, 103%; in the assay on SF-295 CNS it was 105%; with SF-539 CNS, 96.9%; in the assay with M14 melanoma, 97.8%.
Regarding `CC1(C)C(=O)CC[C@]2(C)[C@H]3C(=O)C=C4[C@@H]5C[C@@](C)(C(=O)NCCNCCN)CC[C@]5(C)CC[C@@]4(C)[C@]3(C)CC[C@@H]12`, the growth with NCI-H23 lung was 98.4%; in the assay with NCI-H226 lung it was 96.8%; in the assay on HOP-62 NSCLC, 94.1%; in the assay on NCI-H460 lung, 99.2%; with HOP-92 NSCLC it was 66.2%; in the assay with NCI-H522 lung, 111%. Also, the growth in the assay on A549/ATCC NSCLC is 97.6%; in the assay with 786-0 renal, 99.9%; in the assay with COLO 205 colon, 108%; with DU-145 prostate it was 102%; in the assay with K-562 leukemia, 86.6%; in the assay on MALME-3M melanoma it was 92.2%. Also, the growth in the assay on MDA-MB-231 breast is 102%; in the assay on RXF 393 renal, 103%; with SF-268 CNS, 83.9%; with SF-295 CNS, 101%; with SF-539 CNS it was 98.7%; in the assay on UACC-257 melanoma, 101%. Also, the growth in the assay with M14 melanoma was 90.6%.
As to `Cc1ccc(/C=C(\C#N)c2cc3ccccc3n2C)cc1`, the growth is 24.6% in the assay with NCI-H23 lung; 57.6% with NCI-H226 lung; 47.1% in the assay with HOP-62 NSCLC; 11% in the assay with NCI-H460 lung; 90.5% in the assay on HOP-92 NSCLC; 31.3% in the assay on NCI-H522 lung. In addition, the growth is 31.2% in the assay on A549/ATCC NSCLC; 49.9% in the assay on 786-0 renal; 3.21% (active) in the assay on COLO 205 colon; 25.5% in the assay on DU-145 prostate; 14.7% with K-562 leukemia; 59.8% in the assay on MALME-3M melanoma. In addition, the growth in the assay on MDA-MB-231 breast is 18.7%; in the assay on RXF 393 renal, 20.6%; in the assay with SF-268 CNS, 64.4%; in the assay on SF-295 CNS, 9.43% (active); with SF-539 CNS, 8.03% (active); in the assay on UACC-257 melanoma, 89.6%. Also, in the assay with M14 melanoma, the growth is 14%.
